Bioassay records deposited in PubChem BioAssay by National Center for Advancing Translational Sciences (NCATS).
Rows were chosen to be rich in hits. Some 12% of all compounds tested hit in one or more screens of this group.
SARS PLpro yeast – blocks SARS-CoV papain-like protease in a yeast assay | 330,000 compounds, 0.19% hits | Potency, µM (top dose mostly 32.9 µM), inactives show at the top dose activity, positive = growth rescue, most hits filed as activators | S. cerevisiae expressing SARS-CoV PLpro, growth rescue; calls by dose curve; also: 0% is about no effect; nearly all actives have a fitted effect of over 55% in size
Pf growth 48h – P. falciparum growth inhibition at 48 hours (one generation); P. falciparum luciferase growth in erythrocytes, 48 h; Potency, µM (top dose mostly 28.7 µM), for inactives: top-dose activity change, negative = inhibition, hits mostly inhibitors; 310,000 compounds, 5.9% hits; AID 504832; also: % is scaled to controls: 0 for no effect and ±100 for the full control effect
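Luciferase-expressing parasites in RBCs, 2% Hct / 0.1% parasitemia final; RPMI 1640 + 0.5% Albumax; 37 C, 5% CO2, one generation; luminescence read-out, lower signal = inhibition.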
AMA1 RON2 block – AMA1-RON2 (P. falciparum) interaction inhibition; Potency, µM (doses to about 58.2 µM), for inactives: at the highest dose activity change, negative = inhibition, actives largely listed as inhibitors; AlphaScreen AMA1-biotinylated RON2 peptide binding; 360,000 compounds, 0.2% hits;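 also: 0% = vehicle wells and -100% = peptide control; nearly all actives have a fitted effect of over 45% in size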
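AMA1 (3D7) with his tag at 25 nM final met compounds first, then biotinylated RON2 peptide at 25 nM; detection used donor plus acceptor beads, 10 µg/mL apiece, read by AlphaScreen after 30 min at room temperature.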
HCV inhibitor – inhibitors of hepatitis C virus infection; Potency, µM (top dose mostly 41.8 µM), without a hit: at the highest dose activity change, negative = inhibition, hits mostly inhibitors; Huh7.5.1 HCVcc-Cre infection, luciferase reporter, 44 h; 340,000 compounds, 3.4% hits; also: % is scaled to controls: 0 for no effect and ±100 for the full control effect
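Cells (1,000/well) were plated 4 h before compound, then infected with HCVcc-Cre virus (~0.5 moi). After 44 h further culture, infection was read as luciferase luminescence following a 15 min substrate incubation at room temperature.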
Pf growth 96h – P. falciparum growth inhibition at 96 hours; P. falciparum luciferase reporter growth, 96 h; Potency, µM (titrated, usually from 28.7 µM), inactives show at the top dose activity change, negative = inhibition, most hits filed as inhibitors; 320,000 compounds, 6.9% hits; AID 504834; also: % is scaled to controls: 0 for no effect and ±100 for the full control effect
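Erythrocytes infected with luciferase-expressing P. falciparum were dispensed at 2% hematocrit and 0.05% parasitemia (final), then incubated with compounds 96 hours at 37 C in 5% CO2. Luminescence after detection reagent addition reported growth.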
NS1 inh – influenza NS1 inhibition | Potency, µM (top dose mostly 46.1 µM), without a hit: top-dose activity, positive = more growth | 270,000 compounds, 0.4% hits | AID 2326; calls by dose curve; also: actives are rising curves; nearly all actives have a fitted effect of over 50% in size
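OD600 was taken as the measure of yeast growth restored by compound in an NS1-expressing S. cerevisiae strain. Cells had been washed out of glucose medium and diluted 1:100 into galactose -URA medium, pH 6.0.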
* hit, by the source's call; ? = inconclusive; nt = no result shown; [ ] = dose if it differs, or a comment. Unless noted, calls follow the shape of the dose curve; as a rule, active = well fitted curve in the direction sought with a large enough effect; inconclusive = small, poorly fitted or top-dose-only effect, or another doubt; inactive = no such curve, though single readings can be large; an effect the other way counts as inactive or inconclusive. Potency is read from the fitted curve at half-maximal effect.

SMILES	SARS PLpro yeast	Pf growth 48h	AMA1 RON2 block	HCV inhibitor	Pf growth 96h	NS1 inh
CC(C)(C)OC(=O)[C@H](Cc1ccccc1)NC(=O)c1[nH]cnc1C(=O)Nc1ccc(Cl)cc1	2%	?	95%	6%	?	?
COc1ccc(N2C(=O)c3cccc4c(N(C)CCO)ccc(c34)C2=O)cc1	-5%	10µM*	-4%	?	22%	20%
CC(C)c1cc(C(=O)N2CCN(C(c3ccccc3)c3ccccc3)CC2)no1	-48%	9.3µM*	3%	?	nt	-66%
O=C(O)/C=C\c1cn(-c2ccccc2)nc1-c1cc2ccccc2o1	-3%	?	-12%	17%	2%	-5%
CCN(CC)S(=O)(=O)c1cc(C(=O)OCC(=O)NC(=O)c2cccn2C)ccc1C	3%	-4%	-2%	4%	24%	4%
Cc1ccc(S(=O)(=O)NC(CC(=O)O)c2cccs2)cc1 (stereo not given)	1%	22%	-11%	20%	3%	11%
C=C(C)CSc1nnc(CCCCCNC(=O)OC(C)(C)C)o1	4%	-18%	-10%	?	-9%	1%
COc1cccc(-c2cc(C(=O)Nc3ccc4c(c3)OCCO4)c3ccccc3n2)c1	5%	9.3µM*	nt	0%	6.6µM*	12%
O=C(NC(Cc1ccc(O)cc1)C(=O)O)c1ccc2c(c1)OCO2 (stereo not given)	2%	7%	12%	-4%	6%	nt
c1ccc(CCNc2ncnc3c2cnn3-c2ccccc2)cc1	-67%	169%	12%	?	36%	-49%
COc1cc2c(cc1OC)C1(Nc3c-2c(C)nn3-c2ccccc2)C(=O)Nc2ccccc21 (stereo not given)	9%	nt	-15%	-27%	1.5µM*	8%
CCc1nn2c(=O)cc(COC(=O)c3cc(Cl)c(OC)c(OC)c3)nc2s1	-3%	12µM*	-4%	?	?	nt
O=C(NCc1cccnc1)C1CCN(C(=O)c2ccc(Cl)cc2Cl)CC1	0%	8%	0%	5%	nt	-7%
C=CCn1c(SCC(=O)Nc2ccccc2OC)nc2c([nH]c3ccccc32)c1=O	-2%	?	10%	-13%	4.1µM*	5%
COCCCn1c(SCC(=O)N2CCc3ccccc32)nnc1-c1ccoc1C	nt	nt	-6%	11%	nt	5%
Cc1occc1-c1nnc(SCC(=O)NCC2CCCO2)n1C (stereo not given)	-6%	14%	0%	?	2.3µM*	-8%
COC(=O)c1ccccc1NC(=O)c1ccc(COc2cc(C)cc(C)c2)o1	3%	?	-6%	12%	4.1µM*	3%
COc1cccc(CN2CC(C(=O)NC3CCCCCC3)CCC2=O)c1 (stereo not given)	-1%	-13%	-7%	2%	?	-6%
O=C(Nc1ccc2c(c1)OCCO2)C1c2ccccc2OCC(=O)N1Cc1cccnc1 (stereo not given)	nt	nt	1%	nt	nt	nt
Cc1ccc(-n2c(C)nnc2SCC(=O)NC2CCCC2)cc1	19%	-24%	-6%	16%	35%	2%
CC1(C2CC2)NC(=O)N(CC(=O)Nc2ccc(F)cc2F)C1=O (stereo not given)	3%	-19%	-6%	-18%	-20%	nt
CCN1CCN(S(=O)(=O)c2ccc(Cl)c(C(=O)Nc3ccccc3N3CCCCC3)c2)CC1	3%	?	?	13µM*	?	nt
CN(C)CC/C=C1\c2ccccc2Sc2cc(F)c(Cl)cc21	nt	nt	-26%	?	nt	nt
CN(Cc1ccccc1)C(=O)c1cccc(NC(=O)Cc2ccc(NC(=O)C3CCCN(C(=O)C4CCCCC4)C3)cc2)c1 (stereo not given)	nt	nt	-6%	7.9µM*	nt	nt
CCn1cc(CN2CCC(n3nccc3NC(=O)CCc3ccccc3)CC2)cn1	3%	-15%	-5%	1%	33%	?
SMILES	SARS PLpro yeast	Pf growth 48h	AMA1 RON2 block	HCV inhibitor	Pf growth 96h	NS1 inh
COC(=O)c1c(NC(NC(=O)c2ccccc2)(C(F)(F)F)C(F)(F)F)sc2c1CCN(C)C2	-16%	8.3µM*	40%	-17%	2.3µM*	-2%
COc1ccc(-c2c(C)nn3c(N4CCC(C(=O)NCCN(C)C)CC4)cc(C)nc23)cc1OC	1%	10µM*	-6%	?	85%	0%
CC(Sc1nnc(Cc2cccs2)n1C)C(=O)Nc1ccc(C(N)=O)cc1 (stereo not given)	1%	?	-2%	-1%	-3%	nt
CCCn1nnnc1NCc1ccccc1Cl	-3%	-6%	-3%	14%	22%	14%
Cn1c(=O)c2nncnc2n(C)c1=O	13%	-9%	7%	-4%[0.335 µM]	-4%	-1%
O=C(N/N=C/c1cn(-c2cccs2)nc1-c1ccccc1)c1ccccc1Cl	-8%	-4%	-3%	11µM*	30%	?
C=CCn1c(C(C)NC(=O)CCC)nc2ccccc21 (stereo not given)	30%	-3%	3%	11µM*	120%	-4%
COc1ccc(NC(=O)c2ccc(-c3ccccc3)cc2)cc1S(=O)(=O)N1CCOCC1	-6%	0%	-8%	?	-25%	-6%
Fc1cccc(Cl)c1CNCCCSc1ncccn1	14%	-11%	-4%	-5%	13µM*	4%
O=C(/C=C/c1ccccc1[N+](=O)[O-])NCCc1ccc(F)cc1	0%	-6%[5.75 µM]	-3%	-11%	37%	nt
Cc1nn(Cc2ccc(C(=O)N3c4ccc(F)cc4CCC3C)o2)c(C)c1Br (stereo not given)	-7%	nt	-14%	-28%	13µM*	-132%
Cc1ccc(C(=O)N2CC3(C(C)C)CN(C(=O)c4ccc(C)cc4)CC(C(C)C)(C2)C3=O)cc1	2%	nt	0%	-3%	9.3µM*	3%
COC(=O)C(C(=O)Nc1ccccc1C)C1CCCCCC1 (stereo not given)	0%	27%	12%	-14%	18%	3%
CCC(c1nnnn1Cc1ccc(OC)cc1)N(CCCO)Cc1cc2cc3c(cc2[nH]c1=O)OCO3 (stereo not given)	0%	?	-8%	8%	nt	-4%
OC[C@H]1O[C@@H](O[C@@H]2[C@@H](CO)O[C@@](O)(CO)[C@H]2O)[C@H](O)[C@@H](O)[C@H]1O	nt	15%	0%	13%	19%	nt
COc1cccc(/C=N/NC(=O)CSCC(=O)Nc2ccccc2)c1O	10%	?	48%	25µM*	?	-10%
O=C1N(c2ccccc2)C[C@@H]2C[C@@H](c3cc4ccccc4o3)N3CCC[C@@]123	0%	-15%	5%	?	13µM*	1%
O=C(Cn1nnc(-c2ccccc2NC(=O)c2ccccc2)n1)Nc1ccc2c(c1)OCCO2	0%	?	-1%	-14%	?	-5%
O=C(NCc1nc2ccccc2[nH]1)C1=C[C@H](c2ccccc2)C[C@H](OCc2ccc(CO)cc2)O1	1%	1µM*	45%	?	1.7µM*	6%
COc1ccccc1Oc1ccc(S(=O)(=O)N2CCCC2)cc1	-8%	-3%	2%	?	-11%	-15%
